Screening results from PubChem.
This is a sample that favours compounds with a hit; in the whole collection about 5.9% have one here.
TrxR1 substrate – substrates of rat thioredoxin reductase 1; actives 0.01% (n = 390,000); AID 588456; Potency, µM (doses to about 114 µM); purified TrxR1 substrate turnover, NADPH consumption readout; O89049; active means well fitted curve in the direction sought with a large enough effect; inconclusive means small, poorly fitted or top-dose-only effect, or another doubt; inactive means no such curve, though single readings can be large; an effect the other way counts as inactive or inconclusive; further: nearly all actives have a fitted effect of over 50% in size
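Rat TrxR1, dispensed at 90 nM, was prereduced with 400 uM NADPH (final) for 5 min at ~22 deg C, then incubated with compound 15 min before 400 uM selenite. A first-read NADPH fluorescence drop versus no-compound background flagged substrates.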
FBPA coupling cs – inhibits coupling enzyme system, counter-screen for aldolase hits; activity change, negative = inhibition, % at 58.2 µM, hits read low; actives 0.67% (n = 290,000); coupling enzyme system counterscreen, AmpLite Red fluorescence; AID 2472; in the data active means activity change below about -30%
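Final compound at 57.5 uM, incubated 10 min at RT with coupling enzyme reagent (glyceraldehyde-3-phosphate), then 20 min with substrate and AmpLite Red detection. Fluorescence read at 525/598 nm; tests interference with the coupling assay, not aldolase inhibition.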
Gal4-VP16 FLuc – counter-screen for ROR gamma inhibitors: Gal4-VP16 reporter. Drosophila S2 Gal4-VP16 UAS-luciferase, luminescence, 20 h. Potency, µM (highest dose often 53.6 µM), usual class: inhibitors. actives 3.5% (n = 310,000); active means well fitted curve in the direction sought with a large enough effect; inconclusive means small, poorly fitted or top-dose-only effect, or another doubt; inactive means no such curve, though single readings can be large; an effect the other way counts as inactive or inconclusive;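 further: Gal4-VP16 expression switched on by copper sulfate through the metallothionein promoter; nearly all actives have a fitted effect of over 50% in size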
RORg inh – blocks mouse ROR gamma transcriptional activity. Drosophila S2 Gal4-RORgamma UAS-luciferase reporter, 20 h. actives 5.4% (n = 310,000). P51450. Potency, µM (highest dose often 53.6 µM), usual class: inhibitors; active means well fitted curve in the direction sought with a large enough effect; inconclusive means small, poorly fitted or top-dose-only effect, or another doubt; inactive means no such curve, though single readings can be large; an effect the other way counts as inactive or inconclusive; further: nearly all actives have a fitted effect of over 60% in size
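Stably transfected Drosophila Schneider cells are the test system, with ROR gamma fused to Gal4 and luciferase under UAS control; luminescence is read after 20 hr of 700 uM copper sulfate induction at ambient temperature.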
TrxR1 inh – rat TrxR1 inhibition. O89049. recombinant rTrxR1, NADPH fluorescence consumption, selenite substrate. Potency, µM (doses to about 114 µM), actives largely listed as inhibitors. actives 1% (n = 390,000). AID 588453; active means well fitted curve in the direction sought with a large enough effect; inconclusive means small, poorly fitted or top-dose-only effect, or another doubt; inactive means no such curve, though single readings can be large; an effect the other way counts as inactive or inconclusive; further: nearly all actives have a fitted effect of over 65% in size
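Rat TrxR1 (90 nM in the dispensed reagent) was pre-reduced with 400 uM NADPH for 5 min at room temperature, then incubated with compound for 15 min. After 400 uM selenite was added, NADPH fluorescence (Ex 340/Em 450 nm) was followed for 8 min.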
GALK inh – inhibitors of human galactokinase; P51570; Purified GALK, Kinase-Glo residual ATP luminescence; Potency, µM (series often up to 57.5 µM), most hits filed as inhibitors; actives 0.007% (n = 270,000); active means well fitted curve in the direction sought with a large enough effect; inconclusive means small, poorly fitted or top-dose-only effect, or another doubt; inactive means no such curve, though single readings can be large; an effect the other way counts as inactive or inconclusive
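Kinase-Glo Plus luminescence measured ATP left after a 1 h room-temperature reaction. The reaction used 5 nM GALK, 100 uM galactose and 35 uM ATP at pH 8.0 (20 mM HEPES, 5 mM MgCl2, 60 mM NaCl, 1 mM DTT, 0.01% BSA).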
CASP1 redox cat – inhibits human caspase-1 in catalase buffer, redox counter-screen; 30 tested, under 10 active; shares compounds with FBPA coupling cs; Potency, µM (doses to about 57.5 µM), usual class: inhibitors; caspase-1 Ac-WEHD-AFC fluorescence rate, catalase buffer; AID 888
Casp1 confirm – confirmation of allosteric or competitive inhibitors of human caspase-1 | purified caspase-1, fluorogenic substrate cleavage | actives 20% (n = 60) | Potency, µM (highest dose often 57.5 µM), actives largely listed as inhibitors | AID 896 | shares compounds with FBPA coupling cs
Casp7 confirm – confirmation of allosteric or competitive inhibitors of human caspase-7; shares compounds with FBPA coupling cs; recombinant caspase-7, fluorogenic substrate cleavage; Potency, µM (highest dose often 57.5 µM), usual class: inhibitors; 60 tested, under 10 active; active means well fitted inhibition curve with a large enough effect in the main read-out, with a control signal flat, not every such curve was filed as active; inconclusive means small, poorly fitted or top-dose-only effect, or a change in a side signal; inactive means no such curve, though single readings can be large or run the other way
Casp7 cysteine – caspase-7 inhibition with cysteine present | caspase-7 enzyme with cysteine, fluorogenic substrate, redox counterscreen | Potency, µM (highest dose often 57.5 µM), hits mostly inhibitors | shares compounds with FBPA coupling cs | AID 908 | 60 tested, under 10 active
Casp7 catalase – caspase-7 inhibition with catalase present | 30 tested, under 10 active | AID 909 | Caspase-7 Ac-DEVD-AFC fluorescence rate, catalase buffer | Potency, µM (highest dose often 57.5 µM), usual class: inhibitors | shares compounds with FBPA coupling cs
CASP1 redox cys – inhibits caspase-1 in cysteine buffer, redox counter-screen; shares compounds with FBPA coupling cs; 60 tested, under 10 active; AID 929; Potency, µM (series often up to 57.5 µM), hits mostly inhibitors; recombinant caspase-1, fluorogenic substrate, cysteine buffer
HepG2 viability – HepG2 cytotoxicity, 72 h ATP readout | shares compounds with TrxR1 inh | HepG2 viability, ATP luminescence (CellTiter-Glo), 72 h | Potency, µM | actives 50% (n = 40) | AID 2447; calls by dose curve
Numbers stand for hits; 0 = inactive; ? = inconclusive; - = no result given; [ ] = remark or other dose. Unless noted, the call rests on the fitted dose curve; in most records, active means well fitted inhibition curve with a large enough effect in the main read-out, with a control signal flat; inconclusive means small, poorly fitted or top-dose-only effect, or a change in a side signal; inactive means no such curve, though single readings can be large or run the other way.

SMILES	TrxR1 substrate	FBPA coupling cs	Gal4-VP16 FLuc	RORg inh	TrxR1 inh	GALK inh	Casp1 confirm	Casp7 confirm	Casp7 cysteine	CASP1 redox cys	others
CCC/C=N/Nc1nc2ccccc2s1	0	0	?	11µM	0	0	-	-	-	-
COCCN(C(=O)Nc1ccccc1)C(C)c1cccnc1 (stereo not drawn)	0	0	0	0	0	0	-	-	-	-
Cc1ccc(-n2c3c(c(=O)[nH]c2=O)C(NS(=O)(=O)c2ccc(Cl)cc2)(C(F)(F)F)C(=O)N3)cc1 (stereo not drawn)	0	0	0	0	0	0	-	-	-	-
O=C(O)CCn1nnc(-c2cccs2)n1	0	-	0	0	0	0	-	-	-	-
COc1ccc(S(=O)(=O)Nc2ccc(O)c3ccccc23)cc1	0	0	0	0	?	0	0	0	0	0	CASP1 redox cat=0;Casp7 catalase=0
O=C(O)c1cc(-c2ccc(Cl)cc2)n[nH]1	0	0	-	0[0.365 µM]	0	0	-	-	-	-
O=C(CCSc1ccccn1)c1ccccc1	0	0	?	20µM	2µM	0	-	-	-	-
CCC(OC(=O)c1ccc(S(C)(=O)=O)c([N+](=O)[O-])c1)C(=O)NC1C2CC3CC(C2)CC1C3 (stereo not drawn)	-	-	-	-	-	-	-	-	-	-	HepG2 viability=7.6µM
CC(=O)NNC(=S)NC(=O)c1ccccc1	0	0	0	?	0	0	-	-	-	-
O=C1NCCCC2c3cc(O)c4ccccc4c3OC12N1CCCCC1 (stereo not drawn)	-	-57	?	10µM	-	0	0	0	0	0	CASP1 redox cat=0;Casp7 catalase=0
COc1ccc(C2CC(=O)N3CN(c4ccccc4F)CSC3=C2C#N)cc1OC (stereo not drawn)	0	0	0	0	?	0	0	0	0	0	CASP1 redox cat=0;Casp7 catalase=0
Cc1cc(C)cc(C(=O)N(C)[C@H](Cc2ccc(-c3ccccc3)cc2)C(=O)N[C@@H](Cc2c[nH]c3ccccc23)C(=O)O)c1	-	0	0	0	-	-	?	16µM	16µM	?
CN(C)C(=O)CCN1CCOCC1	0	0	0	0	0	0	-	-	-	-
CC1(C)C(=O)NC2=C1C(=O)C(=O)c1ccccc12	-	-76	2.8µM	1.4µM	-	-	4µM	?	0	0
O=C(COC(=O)c1cnccn1)NC(=O)c1ccccc1	0	-	-	-	0	-	-	-	-	-
CC(=O)Nc1cc(OC(C)=O)c2nonc2c1OC(C)=O	?	-77	?	11µM	0	0	0	0	0	?	CASP1 redox cat=0;Casp7 catalase=0
COc1cccc(Cn2cccc(NC(=O)NC3CCCCC3)c2=O)c1	0	0	0	?	0	0	0	0	0	0	CASP1 redox cat=0;Casp7 catalase=0
CCc1ccc(C2=NN(CCC(=O)NCc3cccs3)C(=O)CC2)cc1	0	0	0	?	0	0	-	-	-	-
CC(OC(=O)c1ccc(S(C)(=O)=O)c([N+](=O)[O-])c1)C(=O)NC1C2CC3CC(C2)CC1C3 (stereo not drawn)	-	-	-	-	-	-	-	-	-	-	HepG2 viability=8.2µM
O=C1CC(C(=O)Nc2ccc(F)cc2)n2cnnc2N1 (stereo not drawn)	0	0	0	0	0	0	-	-	-	-
O=C(Nc1nc(=O)c2ccccc2s1)c1ccc(Cl)cc1	0	0	0[0.365 µM]	3.2µM	0	0	-	-	-	-
COc1ccc(/C=N/NC(=O)c2nnn(-c3nonc3N)c2-c2cccc(OC)c2)cc1	0	0	0	0	0	0	-	-	-	-
O=C(c1ccccc1F)N(Cc1cccnc1)Cc1cc2cc3c(cc2[nH]c1=O)OCCO3	0	0	0	0	0	0	-	-	-	-
Cc1cc(C)c(NC(=S)NC(NC(=O)c2ccccc2)C(Cl)(Cl)Cl)c(C)c1 (stereo not drawn)	0	0	?	20µM	0	0	-	-	-	-
COc1cc(=O)[nH]c(SCc2c(F)c(F)c(F)c(F)c2F)n1	0	0	0	0	0	0	0	0	0	0
SMILES	TrxR1 substrate	FBPA coupling cs	Gal4-VP16 FLuc	RORg inh	TrxR1 inh	GALK inh	Casp1 confirm	Casp7 confirm	Casp7 cysteine	CASP1 redox cys	others
O=C(Nc1ccc2c(c1)OCO2)[C@@H]1[C@@H]2C(=O)N(C3CCCCC3)C(=O)[C@@H]2C2c3ccccc3C=CN21 (stereo partly drawn)	-	-35	0	0	-	0	0	0	0	0	CASP1 redox cat=0;Casp7 catalase=0
O=C(COC(=O)c1ccncc1)Nc1cc(Cl)c(Cl)cc1Cl	-	0	0	0	-	0	-	-	-	-
COc1cc2c(cc1OC)CN(C(=O)CSc1nc3[nH]ncc3c(=O)n1-c1ccccc1)CC2	0	0	0	0	0	0	0	?	?	0	CASP1 redox cat=0;Casp7 catalase=0
CC(C)=CCN1CCN(Cc2coc3ccc(C)cc3c2=O)CC1CCO (stereo not drawn)	0	0	0	0	0	0	-	-	-	-
N#CC1=C2SCN(Cc3ccccc3)CN2C(=O)CC1c1cccs1 (stereo not drawn)	0	-40	0	0	?	0	0	0	0	0	CASP1 redox cat=0;Casp7 catalase=0
COC(=O)N1CCC2(CCN(Cc3ccccc3)CC2)CC1	-	0	0	0	-	-	-	-	-	-
Cc1cc(C)cc(NS(=O)(=O)c2c(C(=O)N3CCOCC3)c(C)n(C)c2C)c1	0	0	0	0	0	0	-	-	-	-
O=C(Cc1ccccc1)N[C@@H](Cc1ccccc1)c1nc2ccccc2[nH]1	0	0	0	0	0	0	-	-	-	-
O=C(N/N=C/c1c[nH]c2ccccc12)c1cccc(Cl)c1	0	0	?	?	0	-	-	-	-	-
